High-throughput results (PubChem)
RECQ1 inh: RECQ1 (human) helicase inhibition; P46063; RECQ1 DNA unwinding, red fluorescence kinetic read; AID 2549; Potency, µM (highest dose often 57.3 µM), for the others: top-dose activity, negative = inhibition, usual class: inhibitors; 240,000 tested, 0.54% active;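 further: plate controls were vehicle for no effect and no enzyme for full effect; nearly all actives have a fitted effect of over 30% in size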
Target sequence (P46063 whole entry, looked up): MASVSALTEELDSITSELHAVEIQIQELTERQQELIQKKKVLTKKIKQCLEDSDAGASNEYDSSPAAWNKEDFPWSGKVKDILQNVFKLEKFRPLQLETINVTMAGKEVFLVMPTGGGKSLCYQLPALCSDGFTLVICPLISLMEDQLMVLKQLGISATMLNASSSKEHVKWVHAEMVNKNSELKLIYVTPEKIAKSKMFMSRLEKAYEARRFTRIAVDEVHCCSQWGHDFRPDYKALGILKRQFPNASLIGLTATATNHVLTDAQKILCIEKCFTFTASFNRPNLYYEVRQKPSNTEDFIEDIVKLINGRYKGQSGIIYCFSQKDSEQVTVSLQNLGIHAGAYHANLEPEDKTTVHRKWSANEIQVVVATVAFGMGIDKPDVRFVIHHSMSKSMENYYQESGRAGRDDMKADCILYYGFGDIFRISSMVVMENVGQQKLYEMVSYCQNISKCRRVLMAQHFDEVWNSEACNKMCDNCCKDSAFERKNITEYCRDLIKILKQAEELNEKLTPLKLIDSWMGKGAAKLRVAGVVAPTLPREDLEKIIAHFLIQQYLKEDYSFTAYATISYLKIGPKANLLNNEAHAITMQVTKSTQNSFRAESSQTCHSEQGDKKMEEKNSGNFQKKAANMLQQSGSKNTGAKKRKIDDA
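RECQ1T1 50 nM; forked duplex (20 bp + 30-nt ss tails) 200 nM, ATP 2 mM final; pH 8.0, 2 mM MgCl2, 2.5 ug/ml poly(dI-dC); 15 min compound preincubation; discontinuous kinetic read over 2 h at RT.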
L3MBTL1 inh: blocks human L3MBTL1 | Q9Y468 | AlphaScreen L3MBTL1–H3K9me1 peptide binding | Potency, µM (series often up to 57.1 µM), without a hit: at the top dose activity, negative = inhibition, most hits filed as inhibitors | 230,000 tested, 0.66% active | AID 485360; further: nearly all actives have a fitted effect of over 60% in size
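Displacement of a biotinylated histone H3(1-15) peptide monomethylated at Lys9 (75 nM) from L3MBTL1 (50 nM) was measured by AlphaScreen after a 30 min room-temperature compound incubation; cefsulodin titration served as intraplate control.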
BLM inh: blocks DNA unwinding by human BLM helicase | P54132 | recombinant BLM DNA unwinding, fluorescence dequenching | Potency, µM (series often up to 56.1 µM), without a hit: top-dose activity change, negative = inhibition, hits mostly inhibitors | 350,000 tested, 0.2% active;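 further: plate controls were vehicle for no effect and no enzyme for full effect; nearly all actives have a fitted effect of over 35% in size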
APEX1 inh: APE1 (human) endonuclease inhibition | recombinant APE1, TAMRA/BHQ-2 abasic DNA cleavage fluorescence | 350,000 tested, 0.35% active | P27695 | Potency, µM (titrated, usually from 65.8 µM), without a hit: at the highest dose activity change, negative = inhibition, usual class: inhibitors;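 further: plate controls were vehicle for no effect and reference inhibitor for full effect; nearly all actives have a fitted effect of over 55% in size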
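Readout is kinetic fluorescence (ex 525, em 598 nm) from cleavage of 50 nM TAMRA/BHQ-2 THF abasic duplex by 0.75 nM APE1, compound added 15 min beforehand at RT.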
* hit, by the source's call; i = inactive; ? = inconclusive; nt = no result given; ! = repeats disagree. Only some compounds are listed: those with a hit (about 0.78% of all), similar ones and a draw of the others. The call rests on the fitted dose curve; in most records, active means well fitted curve in the direction sought with a large enough effect; inconclusive means small, poorly fitted or top-dose-only effect, or another doubt; inactive means no such curve, though single readings can be large; an effect the other way counts as inactive or inconclusive. Unless noted, on the % scale 0 is the no-effect control and ±100 the full control effect; potency means the concentration at half of the fitted maximal effect.

SMILES	RECQ1 inh	L3MBTL1 inh	BLM inh	APEX1 inh
COc1ccc2c(c1)[nH]c1c(C)nccc12	3%	9%	91%	7.9µM*!
O=c1c2ccccc2nc(/C=C/c2ccc(O)cc2)n1-c1ccc(O)cc1	nt	nt	-9%	26%
Cc1ccc(C2N3CCCN23)cc1 (centres undefined)	i	nt	-2%	1%
C#CCO	-8%	nt	nt	5%
CC1=C2C(=O)C3C(CC=C4C[C@@H](O)CC[C@@]43C)[C@@H]2CC[C@]12O[C@@H]1C[C@H](C)CN[C@H]1C2C (some centres undefined)	-22%	nt	-7%	-2%
COc1ccc(N2C(=O)NC(=O)/C(=C\c3ccc([N+](=O)[O-])s3)C2=O)cc1	?	22µM*	-18%	?
[O]=[Cr](=[O])([OH])[O][Cr](=[O])(=[O])[OH]	13µM*	nt	1µM*	25µM*!
O=C1NC(=O)N(Cc2ccc(F)cc2)C(=O)/C1=C\c1ccc([N+](=O)[O-])s1	32µM*	nt	-18%	?
OC[P+](CO)(CO)CO	-2%	nt	nt	4%
COc1ccc(N2C(=O)/C(=C/c3cccs3)C(=O)NC2=S)cc1	14%	nt	0%	-4%
CCC1(C)OC(c2ccccc2)=C/C(=C/C=C2C(=O)NC(=O)NC2=O)O1 (centres undefined)	8.9µM*	?	-23%	5%
C=CCN1CC[C@]23CCCC[C@H]2[C@H]1Cc1ccc(O)cc13	nt	nt	nt	-6%
CC(C)=CCCC1(C)C=Cc2c(O)c3c(c(CC=C(C)C)c2O1)OC12C(=CC4CC1C(C)(C)OC2(C/C=C(/C)C(=O)O)C4=O)C3=O (centres undefined)	i	nt	28µM*	1%
CC(C)CCCC(C)C1CCC2C3CC(O)[C@@]4(O)CC(O)CC[C@@]4(C)C3CC[C@@]12C (some centres undefined)	-7%	nt	-14%	21%
ClC(Cl)=C(Cl)Cl	3%	nt	nt	5%
O=C1NC(=S)NC(=O)C1=Cc1ccc2c(c1)CCN2CCCCl	?	nt	16µM*	18µM*
CC[n+]1c(-c2ccccc2)c2cc(N)ccc2c2ccc(N)cc21	32µM*!	nt	?	32µM*!
O=c1c2ccccc2nc(/C=C/c2ccc(O)cc2)n1-c1cccc(O)c1	-13%	?	25µM*	?
C=CCn1c(O)c(N=Nc2c(C)n(C)n(-c3ccccc3)c2=O)c(=O)[nH]c1=S	2%	20µM*	-8%	-2%
COc1cc2c(cc1O)C[C@H]1NCCc3cc4c(c-2c31)OCO4	-8%	35µM*	9%	?
O=C1/C(=C\c2ccccc2)C[C@@]2(O)[C@H]3Cc4ccc(O)c5c4[C@@]2(CCN3CC2CC2)[C@H]1O5	i	nt	nt	1%
Cl.Cl.Cl.Cl.Cl.Cl.N.N.N.N.NNNNN.NNNNN.O.O.[Ru].[Ru].[Ru]	13µM*	nt	25µM*	-3%
COc1c(CC=C(C)C)c2c(c3oc(=O)c(-c4ccc(O)cc4)c(O)c13)C=CC(C)(C)O2	i	nt	0%	-2%
N#C/C(=C\c1ccc(O)c(O)c1)C(N)=S	5.6µM*!	nt	?	13µM*
CN1C(=O)C(=Cc2ccc(OCC(=O)Nc3ccccc3)cc2)C(=O)N(C)C1=O	nt	nt	2%	1%
SMILES	RECQ1 inh	L3MBTL1 inh	BLM inh	APEX1 inh
COc1ccc(CN2C(=O)NC(=O)/C(=C/c3ccc([N+](=O)[O-])s3)C2=O)cc1	32µM*	28µM*	-22%	?
CN1CC=C(c2c[nH]c3ccccc23)CC1	18%	32µM*	31%	-8%
C=CCn1c(O)c(/C=C2/C=CC=N2)c(=O)[nH]c1=O	11µM*	3%	0%	-3%
CC(C)CCn1c(N)c(C(=O)OCC2CCCO2)c2nc3ccccc3nc21 (centres undefined)	-6%	18%	-5%	0%
c1ccc2c(c1)CCCC2	-9%	nt	nt	1%
CC1CC(=O)O1 (centres undefined)	2%	nt	nt	1%
C1=C(c2c[nH]c3ccccc23)CCN(Cc2ccccc2)C1	i	nt	0%	?
O=C(Nc1cccc(C(=O)Nc2cc(C(=O)Nc3ccc([S+](=O)([O-])[O-])c4cc([S+](=O)([O-])[O-])cc(SOOO)c34)ccc2F)c1)Nc1cccc(C(=O)Nc2cc(C(=O)Nc3ccc([S+](=O)([O-])[O-])c4cc([S+](=O)([O-])[O-])cc([S+](=O)([O-])[O-])c34)ccc2F)c1	11µM*	nt	126%	2.8µM*
CN(C)C1C(=O)C(C(N)=O)C(=O)C2(O)C(=O)C3C(=O)c4c(O)cccc4C(C)(O)C3C(O)C12 (centres undefined)	i	nt	-5%	nt
COc1ccc(N2C(=O)NC(=O)/C(=C/c3ccc([N+](=O)[O-])s3)C2=O)cc1	?	nt	-3%	?
CC(C)[C@@]1(NC(=O)[C@@H]2C=C3c4cccc5[nH]cc(c45)C[C@H]3N(C)C2)O[C@@]2(O)[C@@H]3CCCN3C(=O)[C@H](Cc3ccccc3)N2C1=O	-3%	-20%	-21%	?
S=C=Nc1cccc2ccccc12	12%	nt	nt	2%
O=c1[nH]c(=S)n(-c2ccccc2)c(O)c1/C=N/N1CCCCC1c1cccnc1 (centres undefined)	25µM*	nt	-5%	?
Clc1ccc(C(c2ccccc2Cl)C(Cl)(Cl)Cl)cc1 (centres undefined)	-17%	nt	nt	12%
CCOc1ccc(-n2c(O)c(N=Nc3c(C)n(C)n(-c4ccccc4)c3=O)c(=O)[nH]c2=O)cc1	-8%	25µM*	-1%	2%
C/C(=C/CCC(C)[C@H]1CC[C@@]2(C)C3=C(CC[C@]12C)[C@@]1(C)CCC(=O)C(C)(C)[C@@H]1CC3)C(=O)O (some centres undefined)	-4%	2%	25µM*	4%
O=[N+]([O-])c1cc(S(=O)(=O)c2ccc(O)c([N+](=O)[O-])c2)ccc1O	-15%	10µM*	40%	?
Oc1ccc(Cl)cc1Cl	-13%	nt	nt	3%
CC(C)=CCCC1(C)C=Cc2c(O)c3c(c(CC=C(C)C)c2O1)OC12C(=CC4CC1C(C)(C)OC2(C/C=C(/C)C(=O)O)C4O)C3=O (centres undefined)	-11%	nt	22µM*	1%
COc1ccc2[nH]cc(C3=CCNCC3)c2c1	i	nt	5%	3%
COc1ccc(N2C(=O)/C(=C/C=C/c3ccccc3[N+](=O)[O-])C(=O)NC2=S)cc1	35µM*	nt	28µM*	15%
O=C1C=Cc2ccccc2C1=O	28µM*	-25%	-1%	?
CS(=O)c1ccc(-c2nc(-c3ccc(F)cc3)c(-c3ccncc3)[nH]2)cc1 (centres undefined)	6%	nt	4%	17%
CCCCC/C=C\C/C=C\C/C=C\C/C=C\CCCC(=O)O	2.2µM*!	?	?	?
